# The list is not random: actives were taken first. Their share in the collection is about 2.6%.
# Shn3 inh set2: reduces Shn3 3'UTR luciferase signal in osteoblasts; Clone20 osteoblast Shn3 3'UTR firefly luciferase, 24 h; inhibition, % at 12.5 µM; actives 0.52% (n = 360,000); AID 588674;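 active means mean inhibition of at least 75% with every replicate also reaching 75%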
# HIF-2a inh: HIF-2a inhibition | 786-0 RCC cells HIF-2a reporter, luciferase luminescence, overnight | AID 624352 | inhibition, % at 18.8 µM | actives 0.72% (n = 360,000);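 active means inhibition of the luminescence signal of 40% or more relative to plate controls, in a single-dose primary screen at 18.75 µM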
# Peg3 prom inh: reduces Peg3 promoter-driven luciferase expression in HeLa. HeLa PEG-Prom luciferase reporter, luminescence, overnight. inhibition, % at 20 µM. actives 1.7% (n = 360,000). AID 588405;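 active means inhibition of at least 50% at 20 µM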
# KKLEB tox: counter-screen for CF NF-kB inhibitors: cytotoxicity; KKLEB CF airway cells viability, ATPlite luminescence, overnight; hits give low values; cells stimulated with P. aeruginosa culture filtrate; activity change (cytotoxicity), % at 5 µM; actives 0.36% (n = 360,000);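 active means corrected activity change at or below -50% at 5 µM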
# CF NFkB inh: inhibitors of cystic fibrosis induced NF-kB; KKLEB NF-kB-GFP reporter, PAF-induced, GFP fluorescence overnight; inhibition, % at 5 µM; actives 0.86% (n = 360,000);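 active means at least 50% inhibition at 5 µM, scaled per plate between neutral and stimulator controls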;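 further: PAF is a Pseudomonas aeruginosa culture filtrate used as stimulus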
# A number is an active result; . = inactive; ? = inconclusive; / = not tested or not shown.
SMILES,Shn3 inh set2,HIF-2a inh,Peg3 prom inh,KKLEB tox,CF NFkB inh
COc1ccc2c(c1)N(C)/C(=C/c1cccc[n+]1C)S2,.,.,63.7,.,.
O=C(CCCN1C(=O)/C(=C/c2ccc3c(c2)OCO3)SC1=S)Nc1ccc(C(=O)O)cc1,.,68.8,.,.,.
O=C1C2C(c3ccccc3)CC=CC2[C@H](c2ccoc2)N1Cc1ccccc1 (stereo partly specified),.,.,.,.,.
CC(C)(C)c1ccc(C2CC2C(=O)N/N=C\c2ccc[nH]2)cc1 (stereo unspecified),94.6,.,.,.,58.1
CC(=O)Nc1cc2ccccc2oc1=O,.,.,.,.,.
Cc1ccccc1OCC(=O)NNC(=O)CCN1C(=O)c2ccccc2C1=O,.,.,.,.,.
O=C(O)CSc1cc(NS(=O)(=O)c2ccc(Cl)cc2)c2ccccc2c1O,.,.,.,.,81.0
COc1cc(C=Nc2cccc([N+](=O)[O-])c2C)ccc1OC(C)=O,.,.,.,.,.
O=c1[nH]c(CNCc2cccnc2)nc2ccccc12,.,.,.,.,.
COc1cc(C(CCN2CCCC(C)C2)c2c(OC)cc(OC)c3c(-c4ccccc4)cc(=O)oc23)cc(OC)c1OC (stereo unspecified),.,.,87,.,.
O=C1C(=Cc2ccncc2)CCCc2ccccc21,.,.,.,.,.
CCn1c2ccccc2c2nnc(SCCCn3c(=O)[nH]c4ccccc43)nc21,.,.,50,.,.
COc1ccc(CCNC(=O)CN2c3cccc4cccc(c34)S2(=O)=O)cc1,.,.,.,.,.
O=[N+]([O-])c1ccc(Sc2cccc3cccnc23)cc1,.,.,.,.,.
CCNC(=O)C1(C)CCN(C(=O)c2cc(OC)c(OC)c(OC)c2)C1 (stereo unspecified),.,.,.,.,.
CCOc1ccccc1C1C2=C(COC2=O)Nc2cc3c(cc21)OCO3 (stereo unspecified),.,.,.,.,54
COc1ccc(C(=O)/C(C#N)=N/Nc2ccc([N+](=O)[O-])cc2)cc1,88.8,.,.,.,56.3
COC(=O)c1cc(C)nc2c1C(=O)C(=O)C=C2N1CCOCC1,98.9,82.6,100.1,-58.1,88.3
COC(=O)c1ccc(N2CCN(C)CC2)c(NC(=O)c2sc3ccccc3c2Cl)c1,.,.,110,.,.
CCCCC(CC)COC(=O)C(C#N)=C(c1ccccc1)c1ccccc1 (stereo unspecified),.,.,.,.,.
CC(C)COc1ccc(-c2cc(C(=O)NN)[nH]n2)cc1,.,.,.,.,.
Cc1occc1C(=O)N/N=C/c1c(O)ccc2ccccc12,.,.,.,.,.
CCOc1ccc(S(N)(=O)=O)cc1-c1nc2c(C(C)(C)C)nn(C)c2c(=O)[nH]1,.,.,.,.,.
CCOC(=O)CSc1ccc(C(=O)N2CCN(C)CC2)cc1[N+](=O)[O-],.,.,104,.,.
O=C(N/N=C/c1ccc(O)c2ncccc12)c1cccc(Br)c1,90.9,.,.,.,.
SMILES,Shn3 inh set2,HIF-2a inh,Peg3 prom inh,KKLEB tox,CF NFkB inh
O=C1NC(Cc2ccc(O)cc2)c2nc3cc(F)c(F)cc3c(=O)n2-c2cc3ccccc3cc21 (stereo unspecified),.,.,.,.,.
NC(N)=NN=C1CCCCCCCCCCC1,/,.,.,.,.
O=C(NCCc1ccccc1)C1Cc2c(-c3ccccc3)ccnc2O1 (stereo unspecified),.,.,.,.,.
O=C1C=CC(=O)N1c1ccc(OC(F)F)cc1,91.3,50.3,104.5,.,.
CN(C)CCCNc1cc(-c2ccccc2)nc2cc(-c3cccc(F)c3)nn12,.,.,101.0,.,.
O=C(Cc1ccc(Cl)cc1Cl)Nc1ccncc1Cl,87.7,.,.,.,.
Cc1cccc(-c2noc(CN(C(=O)C(c3ccccc3)c3ccccc3)C(C)C)n2)c1,84.4,.,.,.,.
CCOC(=O)c1c(OCC)[nH]c2c1cc(O)c1ccccc12,.,.,.,.,85
O=C1/C(=C\c2ccccc2)CN(C(=O)CCN2CCCCC2)C/C1=C/c1ccccc1,93.8,89.6,97.0,-53.6,90.9
CC(C)c1ccc(-n2c(-c3ccccc3)c[n+]3c2CCc2ccccc2-3)cc1,.,.,68,-54,51
CN(C)C(=O)c1ccc(SC(=S)NCc2ccccc2)cc1,?,.,85,.,.
O=C1CCc2cccc(O)c2N1,94,.,.,.,.
O=C1c2ccccc2C(=O)c2[nH]c(=O)[nH]c21,.,.,81.8,.,95.7
O=C(NCCN1CCN(c2ccccc2)CC1)c1ccc2c(c1)[nH]c(=S)n1c3ccccc3nc21,.,.,50,.,.
CN(CC(=O)Nc1ccccc1Cl)C(=O)COC(=O)c1ccc(S(=O)(=O)C(F)F)cc1,.,.,.,.,.
COc1ccccc1N1CCN(CC(=O)Nc2cc(C)nn2-c2nc(C)cc(C)n2)CC1,.,.,52,.,.
CCOc1ccc(S(=O)(=O)NC(C)(C)C)cc1-c1nc2c(C(C)(C)C)nn(C)c2c(=O)[nH]1,.,.,53,.,.
CC(C)c1nc(SCC(=O)N2CCCCC2)c2c(=O)n(C)c(=O)n(C)c2n1,.,.,.,.,.
Clc1ccc(Cn2ncc3c(N4CCCCC4)ncnc32)cc1,/,.,.,.,.
CCc1nc2c(OCCC3CCCCC3)cccn2c1N(C=O)Cc1ccccc1,.,.,66.3,.,.
Cc1cc(Br)ccc1NC(=O)CNC(=O)CN1C(=O)NC2(CCCCCC2)C1=O,.,.,.,.,.
OC1(Cc2cc(-c3ccccc3)no2)CCN(CCCc2ccccc2)CC1,.,.,.,.,.

# Source: PubChem BioAssay (several laboratories)
